Source: PubChem
aSyn 5UTR act – Activators via SNCA 5'UTR binding, MLPCN; activity score, % (tested at 7.5 µM), hits read low; 7.1% of 300,000 active; alpha-synuclein 5'UTR reporter, activators screen; in the data active = activity score below about -60%
An asterisk follows results filed as active. Only a sample is shown.

SMILES	aSyn 5UTR act
COc1ccc(-c2nsc3c(N4CCN(S(=O)(=O)c5ccccc5F)CC4)ncnc23)cc1	-69*
CN(C)C(=O)c1cc(C(=O)c2ccc(F)cc2F)c[nH]1	-72*
COC(=O)c1ccc(N=NN2CCCCCC2)cc1	-134*
Cn1c(CNc2ccc(F)cc2)nc2ccccc21	-123*
c1ccc(/N=C2\N=C(Nc3ccccn3)c3ccccc32)nc1	57
FC(F)(F)c1cccc(N2Cc3ccccc3C2)c1	-72*
CCc1nnc(NC(=O)c2cc(C)oc2C)s1	-88*
CCOc1ccc(NC(=S)NC(=O)c2c(Br)cnn2C)c([N+](=O)[O-])c1	-115*
N#C/C(=C\c1ccccc1O)C(=O)Nc1cccnc1	-107*
CC(=O)Nc1ccc(N=Cc2ccc(OCc3ccccc3)cc2)cc1	-129*
CCOc1ccc(NC(=O)CSc2nccn2C)cc1	-65*
Clc1cc(Cl)c(OCc2nc(-c3ccccn3)no2)cc1Cl	-85*
COc1ccc(C(=O)NNC(=S)Nc2ccccc2)cc1	-207*
Cc1ccc(-c2cc3nc(-c4ccccc4)cc(N)n3n2)cc1	-236*
CCOC(=O)N/N=C\C=C\c1ccc2c(c1)OCO2	-121*
O=C(NCCc1ccc(Cl)cc1)c1cccs1	-156*
O=C(Nc1ccc(N2CCCC2)c(Cl)c1)c1cccnc1	-112*
Clc1ccc(-c2cn3c(n2)SCC3)cc1	-186*
CSc1cccc(CNC(=O)C2CCC(=O)N(Cc3cccc(C(F)(F)F)c3)C2)c1 (centres undefined)	-73*
CC(/C=C/c1ccc(OCc2ccccc2)cc1)=N\O	-133*
O=C(NN/C(=N/S(=O)(=O)c1ccc(Cl)cc1)c1ccccc1)c1ccc(O)cc1	-112*
CCCCC(=O)N/C(N)=N/c1nc2ccccc2o1	-206*
Cc1occc1C(=O)N=Nc1c(O)n(C)c2ccccc12	-247*
CCN/N=C(\Cc1nc2ccccc2[nH]1)c1ccccc1	-138*
COc1ccc(C)c2sc(N(CCCN(C)C)C(=O)c3ccc(S(=O)(=O)N4CCc5ccccc5C4)cc3)nc12	91
SMILES	aSyn 5UTR act
COc1ccc(NC(=O)c2csc(Cc3ccccc3)n2)cc1	-110*
CCCOc1ccc(/C=C/C(=O)N2CCOCC2)cc1	-68*
COc1cc(C(=O)N/N=C/c2cn(Cc3ccccc3)c3ccccc23)ccc1O	57
Clc1ccc(-n2ncc3c(NCC4CCCO4)ncnc32)cc1 (centres undefined)	-89*
O=C1NC(=S)S/C1=C\c1coc2ccccc2c1=O	-85*
CCCCOC(=O)Nc1nc2ccccc2s1	-252*
CC(=O)N1N=C(c2ccc(C)cc2)CC1c1ccco1 (centres undefined)	-98*
COc1cc(O)sc1C=Nc1ccc(Cl)cc1	-92*
Cc1cc(NCCCN2CCOCC2)n2ncc(-c3ccccc3)c2n1	-95*
C/C(=N\NC(=O)c1c(C)nc2ccccn12)c1ccc(C(C)(C)C)cc1	-98*
Cc1[nH]n(-c2ccccc2)c(=O)c1N=Nc1ccc2c(c1)OCCO2	-220*
COc1ccc2c(c1)CC/C2=N\OC(=O)c1ccccc1OC	-65*
Cc1ccc(C)c(NC(=O)c2cc(-c3cc(C)ccc3O)n[nH]2)c1	-211*
Clc1c(CSc2nc3ccccc3o2)nc2ccccn12	-117*
CC(=O)N=C(N)Sc1nc2ccccc2[nH]1	-135*
O=C(Nc1nccs1)c1ccc(-c2ccc(F)c(Cl)c2)o1	-151*
Cc1cc(COc2ccccc2)oc1C(=O)O	-108*
O=C(NN=C1CCCCCC1)c1ccc(Br)o1	-82*
CCOC(=O)CNC(=O)c1ccc(OCC(F)(F)F)cc1	-76*
O=c1cc(-c2ccccc2)oc2ccc(O)cc12	-90*
Cc1cccc(NC(=O)C2COc3ccccc3O2)c1 (centres undefined)	-115*
FC(F)(F)c1cnc(-c2cnc(-c3ccncc3)nc2)c(Cl)c1	-109*
O=C(OCc1nc2ccccc2s1)c1cccs1	-197*
COC(=O)Nc1nc(C)c(C(=O)c2ccccc2)s1	-105*
Cc1ccc2nc(N3C(=O)CNC3=S)sc2c1	-68*
SMILES	aSyn 5UTR act
COc1cc(/C=N/NC(=O)CNc2n[nH]c(=O)[nH]c2=O)ccc1OCc1ccccc1	-75*
CCN(CC(=O)Nc1ccc2c(c1)OCCO2)C(=O)c1ccc(Cl)cc1Cl	-112*
COCCCNC(=S)NC(=O)c1ccc(C)cc1	-125*
c1coc(-c2nnc(-c3cccs3)o2)c1	-99*
CC(C)c1ccc(C(=O)Nc2cccnc2)cc1	-96*
CCOC(=O)C1=C(C)NC2=C(C(=O)c3ccccc32)C1c1ccc([N+](=O)[O-])o1 (centres undefined)	-63*
Cc1ccc(NC(=S)NC2CCCCC2)cc1S(=O)(=O)N(C)C	-65*
CCC(=O)Nc1nc(-c2ccc3c(c2)OCCO3)cs1	-136*
CCCC12CN3CCN(CC(C3)/C1=N\NC(=O)c1ccccc1N)C2	-76*
CCC(CO)Nc1ncnc2c1cnn2-c1ccc(OC)cc1 (centres undefined)	-75*
COc1cc(OC)cc(C(=O)Oc2c(CN3CCOCC3)cc(Cl)c3cccnc23)c1	92
COc1cccc(NC(=O)Nc2cccs2)c1	-80*
CC1CCOC(c2coc3ccccc3c2=O)O1 (centres undefined)	-113*
COCCn1c(=O)c2c(nc3n2CC(C)CN3CCc2ccccc2)n(C)c1=O (centres undefined)	67
CCOC(=O)c1sc2nc(-c3cccnc3)ccc2c1N	-150*
CCc1cc(C(=O)Cc2nc3ccccc3[nH]2)c(O)cc1O	-183*
CN1C2CCC1/C(=C\c1ccc(F)cc1)C(=O)/C2=C/c1ccc(F)cc1	-134*
CCN1C(=O)/C(=C/N2CCc3ccccc3C2)SC1=S	-108*
COc1ccccc1C(=O)Nc1ccc2oc(-c3ccc(F)cc3)nc2c1	-201*
c1ccc(Cn2nnc(-c3ccccc3)n2)cc1	-62*
O=C(O)CCCn1c(O)c(C=C2N=c3ccccc3=N2)sc1=S	-89*
Cc1ccc(/C=C/C(=O)Nc2ncc(C)s2)o1	-207*
Fc1ccc(CSc2nc3ncccc3[nH]2)cc1	-105*
O=C(CCl)Nc1cccc(-c2cnc3ccccc3n2)c1	-622*
COc1ccc(C(=O)Nc2cccc3cccnc23)cc1OC	-72*
SMILES	aSyn 5UTR act
O=[N+]([O-])c1ccc(-c2nc(C(Cl)Cl)c3ccccc3n2)cc1	129
O=C(CN1CCCCC1)Nc1scc2c1c(=O)oc1ccccc12	-134*
Cc1ccnc(NC(=O)c2ccc(S(=O)(=O)N3CCCCCC3)cc2)c1	-119*
Cc1ccc2nc(-c3ccc(N4C(=N)SC5CS(=O)(=O)CC54)cc3)sc2c1 (centres undefined)	-101*
Cc1ccccc1NC(=O)n1ncc2cc(Cl)ccc21	-98*
CCOc1cc(/C=C\[N+](=O)[O-])ccc1OCC(=O)Nc1ccccc1C	-80*
Cc1nc(NC(=O)C2CC3CCCC(C2)C3=O)sc1C (centres undefined)	-80*
CCCc1cc(=O)n2c(nc3ccccc32)[nH]1	-66*
CCOc1ccc(Nc2nc3cc(S(=O)(=O)N(CC)CC)ccc3o2)cc1	78
Cc1cc(C)c(S(=O)(=O)Nc2ccc(N(C)C)cc2)c(C)c1-n1cnnn1	-79*
CCc1ccc(-c2cc(-c3n[nH]c(=S)n3CC)c3ccccc3n2)cc1	-69*
O=C(c1ccc(Cl)cc1)c1cnc2ccccn12	-126*
